# Test results reported in PubChem BioAssay (NCI).
# The panel holds about 83,000 compounds, 20% with a hit somewhere; the sample as a whole holds those more often.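 Each cell line was grown in a 96-well plate and treated with one concentration of compound for 48 hours. Values below 10 were considered active.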 Unmarked numbers belong to inactive results. Calls of active or inactive are those of the source.
# Key:
# Assay in all cases: NCI-60 one-dose screen, 48 h (100 = growth as untreated, 0 = no growth, -100 = all killed)
# Conditions in all cases: 10 µM
# NCI-H23 lung = tested on: NCI-H23 lung
# NCI-H226 lung = tested on: NCI-H226 lung
# NCI-H322M lung = tested on: NCI-H322M lung
# HOP-62 NSCLC = tested on: HOP-62 NSCLC
# NCI-H460 lung = tested on: NCI-H460 lung
# NCI-H522 lung = tested on: NCI-H522 lung
# A549/ATCC NSCLC = tested on: A549/ATCC NSCLC
# 786-0 renal = tested on: 786-0 renal
# COLO 205 colon = tested on: COLO 205 colon
# HOP-92 NSCLC = tested on: HOP-92 NSCLC
Compound,growth (NCI-H23 lung) [%],growth (NCI-H226 lung),growth (NCI-H322M lung) [%],growth (HOP-62 NSCLC) [%],growth (NCI-H460 lung) [%],growth (NCI-H522 lung),growth (A549/ATCC NSCLC) [%],growth (786-0 renal) [%],growth (COLO 205 colon),growth (HOP-92 NSCLC) [%]
CC(=O)Nc1cccc(Cl)c1C,103,102%,94,100,106,87.7%,88.2,96.5,107%,–
O=C(c1ccc(Cl)cc1)c1ccccc1Cl,91.2,99.9%,97.9,93.7,103,90.7%,–,93.6,–,–
CC(=O)c1ccc2c(ccc3ccccc32)c1,102,94%,105,115,101,93.1%,95.3,91,111%,–
CCCCC(CC)COC(C)=O (configuration not stated),100,105%,98,–,106,105%,105,96,100%,95.6
Cc1ccc(CCCC(=O)O)c(C)c1,103,93.4%,102,95.7,102,–,–,99.4,102%,–
CC1(C)OC(=O)C(c2ccsc2)C(=O)O1,95,105%,102,–,113,82.6%,84.7,108,–,104
CCC(C#N)(CC)c1ccccc1,99.5,99.3%,99.4,92.9,104,–,111,–,106%,–
C/C(=C\c1ccc([N+](=O)[O-])cc1)C(=O)O,102,98.3%,111,–,102,87.1%,91.7,96.7,–,95.1
C/C=C/CC(C)C(O)C1C(=O)NC(CC)C(=O)N(C)CC(=O)N(C)C(CC(C)C)C(=O)NC(C(C)C)C(=O)N(C)C(CC(C)C)C(=O)NC(C)C(=O)NC(C)C(=O)N(C)C(CC(C)C)C(=O)N(C)C(CC(C)C)C(=O)N(C)C(C(C)C)C(=O)N1C (configuration not stated),20.1,5.76% (active),33.8,35.6,–,9.55% (active),17.2,41.9,-72.8% (active),–
Sc1ccc(Nc2c3ccccc3nc3ccccc23)cc1,73,91.2%,74.6,92.4,–,40.9%,61,95.5,38.9%,76.9
CC1OC(Oc2c(-c3ccc(O)c(O)c3)oc3cc(O)cc(O)c3c2=O)C(O)C(O)C1O (configuration not stated),102,96.1%,106,–,105,102%,102,108,104%,88.6
O=C1N(C[P+](c2ccccc2)(c2ccccc2)c2ccccc2)CCCN1C[P+](c1ccccc1)(c1ccccc1)c1ccccc1,109,102%,106,–,107,108%,101,103,–,79.5
CC(C)OC(C(=O)O)c1ccccc1 (configuration not stated),101,108%,117,91.1,109,–,105,–,111%,–
Cc1c(C(=O)O)c(=O)n(-c2ccccc2)n1C,92,103%,122,96.7,–,104%,108,113,110%,–
CC(=O)NCc1cc(C)c(C)cc1C,102,93.4%,92,106,104,–,–,97.8,94.2%,–
COc1ccc(C(=O)C(Br)C(Br)C(=O)O)cc1 (configuration not stated),99.1,102%,94.1,108,104,–,–,100,110%,–

Compound,growth (NCI-H23 lung) [%],growth (NCI-H226 lung),growth (NCI-H322M lung) [%],growth (HOP-62 NSCLC) [%],growth (NCI-H460 lung) [%],growth (NCI-H522 lung),growth (A549/ATCC NSCLC) [%],growth (786-0 renal) [%],growth (COLO 205 colon),growth (HOP-92 NSCLC) [%]
COc1ccccc1N=Nc1c(O)ccc2cc(S(=O)(=O)O)ccc12,86.8,98.2%,99.1,82.7,–,85.7%,100,107,104%,84.7
OC1OC(COC(c2ccccc2)(c2ccccc2)c2ccccc2)C(O)C(O)C1O (configuration not stated),98.1,90.1%,92.1,107,101,–,–,102,117%,–
O=C(O)c1ccnc(Br)c1,97.8,92.6%,106,–,104,105%,102,102,107%,96.9
CCOC(=O)CCCC(=O)OCC,97.9,104%,99.2,–,105,105%,101,102,101%,101
CCCCCCCCOC(=O)c1ccccn1,91.5,104%,98.9,93.5,109,–,107,–,106%,–
O=C(/C(=N/O)c1ccccc1)c1ccccc1,105,91.2%,95.8,–,108,109%,98.1,98.1,115%,96.6
Cc1cc2ccccc2c(O)c1C#N,91.1,102%,119,85.5,107,–,107,–,112%,–
COc1ccc(OC)c(/C=C2\CCc3ccccc3C2=O)c1,62.7,76.5%,70,–,13.9,22.5%,42.6,46.9,–,45.2
CC(=O)Cc1ccc(-c2ccccc2)cc1,95.6,91.5%,85.9,–,103,111%,94.8,105,115%,96.3
O=C(OCC(O)C1OC(c2ccccc2)OC(COC(=O)c2ccccc2)C1O)c1ccccc1 (configuration not stated),111,99.6%,109,99,104,–,–,111,99.9%,–
Cc1cccc(CO)c1,94.5,99%,102,–,105,105%,102,104,105%,102
CC1(C(N)=O)CCC(C(=O)O)C1(C)C (configuration not stated),103,95.5%,95.2,–,103,106%,98,98,108%,94.3
COC(=O)/C=C/C(=O)NC(N)=O,94.7,94.1%,107,98.8,105,–,–,103,105%,–
CC(C)=CC(=O)OC(=O)C=C(C)C,117,93.5%,104,103,106,–,–,106,113%,–
COc1cc(/C=C(\C#N)C(=O)c2ccccc2)ccc1OCc1ccccc1,91.5,92.3%,91.6,–,101,97.6%,104,101,–,95.7
CCOC(=O)C(O)C(O)C(=O)OCC (configuration not stated),100,106%,102,–,103,101%,104,105,106%,94.1
